# Assay outcomes deposited in PubChem BioAssay by National Center for Advancing Translational Sciences (NCATS).
# In the library only some 2.7% were active in any assay of this set; here they are far more common.
# TrxR1 inh – rat TrxR1 inhibition; O89049; Potency, µM (doses to about 114 µM), without a hit: at the highest dose activity change, negative = inhibition, actives largely listed as inhibitors; 390,000 compounds, 1% hits; AID 588453; recombinant rTrxR1, NADPH fluorescence consumption, selenite substrate; note: potency is the fitted concentration of half-maximal effect; % is set by controls: 0 for no effect and ±100 for the full control effect; nearly all actives have a fitted effect of over 65% in size
#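 Rat TrxR1 (90 nM in the dispensed reagent) was pre-reduced with 400 uM NADPH for 5 min at room temperature, then incubated with compound for 15 min. After 400 uM selenite was added, NADPH fluorescence (Ex 340/Em 450 nm) was followed for 8 min.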
# IDH1 R132H inh – inhibitors of human mutant IDH1 R132H; IDH1-R132H enzyme, NADPH consumption, diaphorase/resazurin fluorescence; Potency, µM (series often up to 76.6 µM), without a hit: top-dose activity change, negative = inhibition, hits mostly inhibitors; 390,000 compounds, 0.093% hits; note: potency is the fitted concentration of half-maximal effect; % is set by controls: 0 for no effect and ±100 for the full control effect; nearly all actives have a fitted effect of over 65% in size
# Target sequence (O75874 whole entry R132H, stated change not applied): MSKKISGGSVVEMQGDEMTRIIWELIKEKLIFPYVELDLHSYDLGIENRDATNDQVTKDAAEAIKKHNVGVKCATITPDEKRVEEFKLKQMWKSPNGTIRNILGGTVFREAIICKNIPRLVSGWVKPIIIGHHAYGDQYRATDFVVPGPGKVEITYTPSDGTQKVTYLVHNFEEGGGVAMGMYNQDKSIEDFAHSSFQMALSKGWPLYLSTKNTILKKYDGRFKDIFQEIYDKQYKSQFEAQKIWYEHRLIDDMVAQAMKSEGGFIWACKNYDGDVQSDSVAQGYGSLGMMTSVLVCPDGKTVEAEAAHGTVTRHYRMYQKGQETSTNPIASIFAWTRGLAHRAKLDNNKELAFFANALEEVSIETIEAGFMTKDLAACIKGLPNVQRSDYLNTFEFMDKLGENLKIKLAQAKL
#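 IDH1-R132H (0.5 ug/mL dispensed) in pH 7.5 Tris buffer was preincubated 30 min with compound, then given a substrate mix of 0.016 mM NADPH and 2 mM alpha-KG for 80 min at room temperature; remaining NADPH was read by diaphorase/resazurin fluorescence.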
# GLP-1R inv ag – GLP-1 receptor (human) inverse agonism. P43220. HEK293 GLP-1R CRE-luciferase, luminescence, 24 h; GLP-1R form is constitutively active. Potency, µM (series often up to 38.3 µM), without a hit: top-dose activity change, negative = inhibition, usual class: inhibitors. 410,000 compounds, 1.6% hits. AID 624417; note: potency is the fitted concentration of half-maximal effect; % is set by controls: 0 for no effect and ±100 for the full control effect; nearly all actives have a fitted effect of over 55% in size
#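 HEK293 cells stably co-expressing a cAMP-responsive luciferase reporter and constitutively active GLP-1R were seeded, incubated 12 h, then exposed to compounds for 24 h at 37 C. Luminescence was read 12 min after detection reagent; inverse agonists lower signal.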
# GLP-1R agonist – agonists of human GLP-1 receptor; HEK293 GLP-1R CRE-luciferase, luminescence, 4-6 h; cells express a hypersensitive GLP-1R form; AID 624172; Potency, µM (doses to about 45.6 µM), inactives show top-dose activation, hits mostly activators; 380,000 compounds, 0.007% hits; note: potency is the fitted concentration of half-maximal effect; % of control where 0% means no effect
# TrxR1 substrate – is turned over as a substrate by rat TrxR1; O89049; purified TrxR1 substrate turnover, NADPH consumption readout; Potency, µM (doses to about 114 µM), inactives show at the top dose activity change, negative = substrate turnover; 390,000 compounds, 0.01% hits; note: potency is the fitted concentration of half-maximal effect; % is set by controls: 0 for no effect and ±100 for the full control effect; nearly all actives have a fitted effect of over 50% in size
#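 Rat TrxR1, dispensed at 90 nM, was prereduced with 400 uM NADPH (final) for 5 min at ~22 deg C, then incubated with compound 15 min before 400 uM selenite. A first-read NADPH fluorescence drop versus no-compound background flagged substrates.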
# GLP1R cytotox – cytotoxicity in counter-screen for GLP-1R inverse agonists; Potency, µM (series often up to 38.3 µM), for inactives: at the top dose activity change, negative = inhibition, actives largely listed as inhibitors; HEK293 cAMP-luciferase reporter cells, luminescence, 24 h; 410,000 compounds, 0.13% hits; AID 624418;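 note: loss of luciferase light is scored as toxicity; potency is the fitted concentration of half-maximal effect; % is set by controls: 0 for no effect and ±100 for the full control effect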
#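 A 23 nL compound transfer followed 12 hours of cell culture at 37 deg C; exposure then lasted 24 hr. Luciferase assay detection reagent was dispensed and plates read for luminescence after a 12 min room-temperature wait.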
# IDH1 autofl – autofluorescence interference, mutant IDH1 hit counter-screen. shares compounds with IDH1 R132H inh. Resorufin detection reagent fluorescence interference, cell-free. inhibition of signal, % at 51.2 µM. 750 tested, under 10 active;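 note: 0% = wells with normal resorufin and full inhibition = wells lacking resorufin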
# IDH1 WT – inhibits human wild-type IDH1, mutant selectivity check; shares compounds with IDH1 R132H inh; WT IDH1 enzyme, NADPH diaphorase/resazurin fluorescence; Potency, µM (highest dose often 115 µM), inactives show at the top dose activity change, negative = inhibition, most hits filed as inhibitors; 750 compounds, 9% hits;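 note: potency is the fitted concentration of half-maximal effect; 0% = full WT IDH1 enzyme control and full inhibition = no enzyme wells; nearly all actives have a fitted effect of over 55% in size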
# Target sequence (O75874 whole entry, looked up): as the sequence (O75874 whole entry R132H, stated change not applied) above, with H132R counted along it
# IDH1 R132H conf – confirmation of human mutant IDH1 inhibitors; shares compounds with IDH1 R132H inh; IDH1 R132H enzyme, NADPH diaphorase/resazurin fluorescence; Potency, µM (top dose mostly 76.6 µM), inactives show top-dose activity change, negative = inhibition, hits mostly inhibitors; 750 compounds, 83% hits; AID 624002; note: potency is the fitted concentration of half-maximal effect; nearly all actives have a fitted effect of over 50% in size
# Numbers without * were called inactive; ? = inconclusive; · = no result given; [ ] = another dose, or the depositor's remark. Calls come from the whole dose curve; as a rule, active = well fitted curve in the direction sought with a large enough effect; inconclusive = small, poorly fitted or top-dose-only effect, or another doubt; inactive = no such curve, though single readings can be large; an effect the other way counts as inactive or inconclusive.
SMILES,TrxR1 inh,IDH1 R132H inh,GLP-1R inv ag,GLP-1R agonist,TrxR1 substrate,GLP1R cytotox,IDH1 autofl,IDH1 WT,IDH1 R132H conf
Cc1ccc(-n2nc(C(=O)N(C)Cc3ccccc3)c3c4ccccc4n(C)c3c2=O)cc1,20%[2.29 µM],7%,17%,1%,12%[2.29 µM],5%,·,·,·
O=C(O)c1ccc(Cl)c(S(=O)(=O)N(Cc2ccccc2)c2ccccc2Cl)c1,5%,29µM*,?,-7%,2%,?,8,-4%,32µM*
Cc1cc(C)c(NC(=O)CCN2CCCCC2)c(C)c1,-18%,10%,1%,·,1%,0%,·,·,·
Cc1ccccc1C(C(=O)NC1CCCC1)N(C(=O)Cc1cccs1)c1ccc2c(c1)OCCO2 (stereo unspecified),23%,6.6µM*,?,5%,-1%,-1%,3,0%,4µM*
Cc1cc(NC(=O)CCC(=O)N(c2ccccc2)C(C(=O)NC2CCCCC2)c2cccs2)no1 (stereo unspecified),18%,?,1%,10%,6%,-1%,0,-5%,16µM*
Cc1cccc(N(C(=O)CCC(=O)Nc2cc(C)on2)C(C(=O)NC2CCCC2)c2ccccc2)c1 (stereo unspecified),15%[57.1 µM],45µM*,-20%,0%,13%[0.0914 µM],6%,3,3%,20µM*
CCOc1cccc(N(C(=O)Cc2cccs2)C(C(=O)NC2CCCCC2)c2cccn2C)c1 (stereo unspecified),20%,?,?,-3%,8%,-13%,-2,7%,16µM*
O=C(CSc1nnc(-c2ccncc2)n1Cc1ccco1)Nc1ccccc1Cl,17%[57.1 µM],-9%,3%,-1%,8%[57.1 µM],-18%,·,·,·
Cc1cc(=O)[nH]c2nnc(SCC(N)=O)n12,3%[57.1 µM],7%,-6%,·,-4%[57.1 µM],2%,·,·,·
CC1(C)CC(=O)C2=C(C1)NC(Nc1nc3ccccc3o1)=NC2c1ccccc1 (stereo unspecified),12%,·,·,·,12%,·,·,·,·
Cn1ncc2c(Nc3ccc(Br)cc3)nc(Nc3ccc(Br)cc3)nc21,17%,33µM*,?,0%,23%,-15%,-4,4%,11µM*
CC(C)OCCCN1C(=O)c2[nH]nc(-c3ccccc3O)c2C1c1ccc(OCc2ccccc2)cc1 (stereo unspecified),18%,-5%,?,·,-2%,?,·,·,·
O=C(O)c1cc(-c2ccc(-c3c(-c4ccc5c(c4)OCO5)noc3-c3ccsc3)cc2)nc2ccccc12,10%[57.1 µM],45µM*,31%,14%,-8%,8%,4,?,20µM*
Cc1cn2c(=O)cc(COC(=O)c3cccc(NC(=O)C(C)Oc4ccccc4)c3)nc2s1 (stereo unspecified),22%[57.1 µM],-4%,4%,·,7%[57.1 µM],-8%,·,·,·
O=S(=O)(c1ccc(NC(=S)NN=Cc2ccccc2O)cc1)N1CCCCC1,-18%[11.4 µM],46µM*,?,-10%,-5%[11.4 µM],-14%,6,4%,22µM*
O=C(NC1CCCCC1)C(c1cccs1)N(C(=O)C(F)(F)F)c1ccccc1 (stereo unspecified),7%,?,-13%,4%,7%,-26%,-12,5%,20µM*
COc1ccc(C(=O)NC(=S)Nc2ccc(CN3CCOCC3)cc2)cc1Cl,33%,5%,?,9%,2%,?,·,·,·
CCCc1nn2c(=O)c(C(c3ccc(C)cc3)c3c(O)nc4sc(CCC)nn4c3=O)c(O)nc2s1,-29%,-1%,-10%,-9%,-1%,-6%,·,·,·
COc1ccc(NS(=O)(=O)c2ccc(NC(=S)NC(=O)/C=C/c3ccccc3)cc2)nn1,?,?,13%,-6%,-6%,16%,-7,?,25µM*
C[C@H](CO)N1C[C@H](C)[C@@H](CN(C)Cc2ccc3c(c2)OCO3)Oc2c(NC(=O)C3CCCCC3)cccc2C1=O,9%,?,?,2%,0%,-7%,·,·,·
N#Cc1c2c(c(Nc3ccc(F)cc3)n3c1nc1ccccc13)CCCC2,-5%,?,16%,0%,-8%,11%,3,-1%,22µM*
CCN(CC)C(=O)c1sc2c(c1C)c(=O)n(CCc1ccccc1)c(=O)n2Cc1cccc(Cl)c1,16%[57.1 µM],32µM*,?,·,5%[57.1 µM],1%,-6,3%,11µM*
C[C@@H]1C[C@H]2[C@@H]3CCC4=CC(=O)C=C[C@]4(C)[C@@]3(Cl)[C@@H](O)C[C@]2(C)[C@@]1(OC(=O)c1ccco1)C(=O)CCl,2%,35µM*,?,0%,-4%,-16%,0,12%,8.9µM*
CCn1cc(C(=O)NCc2ccc(F)cc2)c(=O)c2cc(S(=O)(=O)N(C)C)ccc21,13%,11%,5%,·,-7%,-1%,·,·,·
CCc1nc2ccc(C(=O)Nc3ccc(NC(C)=O)cc3)cc2nc1CC,-12%,10%,29%,4%,-18%,19%,·,·,·
CCOC(=O)N1CCC(Nc2cc(C)nc3c(-c4ccccc4OC)c(C)nn23)CC1,5%,-2%,?,5%,-8%,1%,·,·,·
CCCC(c1nnnn1Cc1ccccc1)N1CCN(c2ccccc2OC)CC1 (stereo unspecified),8%[57.1 µM],1%,?,5%,-12%,-19%,·,·,·
Cc1cccc(C)c1OCCOC(=O)c1n[nH]c2ccccc12,-7%,-5%,?,30%,-8%,-4%,·,·,·
Cc1ccc(N2C(S)=C(C#N)C(=O)NC2c2cccs2)cc1 (stereo unspecified),-15%,52µM*,-21%,-1%,-5%,-15%,4,20%,?
CSc1nn(Cc2ccc(C)cc2)c(N)c1S(=O)(=O)c1ccccc1,14%,32µM*,?,-8%,-9%,-2%,2,-2%,10µM*
